We go through five compounds from PubChem BioAssay.

Sequence of NADPH oxidase 5 (Homo sapiens) (Q96PH1 whole entry, looked up): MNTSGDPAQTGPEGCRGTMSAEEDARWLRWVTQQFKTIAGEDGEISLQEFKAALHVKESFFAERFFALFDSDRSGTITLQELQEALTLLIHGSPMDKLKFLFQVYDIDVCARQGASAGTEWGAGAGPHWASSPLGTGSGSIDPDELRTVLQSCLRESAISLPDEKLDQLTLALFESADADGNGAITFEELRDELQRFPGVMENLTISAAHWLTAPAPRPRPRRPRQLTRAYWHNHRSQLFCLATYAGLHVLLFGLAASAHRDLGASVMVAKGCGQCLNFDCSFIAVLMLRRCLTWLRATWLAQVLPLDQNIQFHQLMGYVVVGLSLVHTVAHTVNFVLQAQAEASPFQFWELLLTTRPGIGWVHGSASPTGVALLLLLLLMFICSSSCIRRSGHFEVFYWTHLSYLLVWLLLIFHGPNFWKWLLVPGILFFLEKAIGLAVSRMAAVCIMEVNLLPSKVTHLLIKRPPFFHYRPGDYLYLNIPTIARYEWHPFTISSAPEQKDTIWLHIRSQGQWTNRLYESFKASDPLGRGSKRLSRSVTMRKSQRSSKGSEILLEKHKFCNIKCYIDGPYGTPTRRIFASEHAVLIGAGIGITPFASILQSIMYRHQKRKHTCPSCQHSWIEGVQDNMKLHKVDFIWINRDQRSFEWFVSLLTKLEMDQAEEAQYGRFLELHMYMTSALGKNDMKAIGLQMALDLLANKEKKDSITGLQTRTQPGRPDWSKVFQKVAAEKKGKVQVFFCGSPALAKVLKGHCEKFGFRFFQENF

The test concerns the target NADPH oxidase 5 (Homo sapiens) (UniProt Q96PH1). Kind of test: compounds shifting NOX5 Amplex Red fluorescence – cell-based, HEK293-NOX5, NOX inhibitor project, primary screen (AID 1161). Conditions: HEK293-NOX5, ionomycin, 45 min, higher = more signal.
As to `O=C1O[C@H](c2ccccc2)[C@H](c2ccccc2)N2[C@H]1[C@@H](C(=O)Nc1nc3ccccc3s1)[C@]1(C(=O)Nc3ccc(C#CC4(O)CCCCCC4)cc31)[C@H]2c1ccccc1OCCO`, the z-score is 1.5.

Turning to `CCOC(=O)C[C@H]1[C@H](OC(=O)c2ccccc2-c2ccccc2)[C@@H](NC(=O)C2CCCCC2)c2cc(OCCCO)ccc2N1C(=O)Cc1ccc(OC)cc1`, the z-score is 0.103.

With `CN(C)CCCNC(=O)[C@@]1(C)c2ccccc2C(=O)N(Cc2ccccc2)[C@H]1c1ccc(CO)cc1`, the z-score turned out to be 0.6.

Consider `NC(=O)N1C(=O)C2C(C1=O)C1C=C(CCCO)C2C(c2cccs2)N1Cc1cccc(OC(F)(F)F)c1` (stereo not given), for which the z-score was -1.12.

For the compound `COc1ccc(NC(=O)O[C@H]2[C@H](OC(=O)Nc3ccccc3)[C@@H](OC(=O)Nc3ccccc3)[C@@H](OC)O[C@@H]2CO)cc1`, the z-score is -2.43.
